High-throughput results deposited in PubChem by National Center for Advancing Translational Sciences (NCATS).
An excerpt weighted towards active compounds, which were near 18% of everything screened.
GCN5L2 inh: qHTS Assay for Inhibitors of GCN5L2. Histone acetyltransferase KAT2A (Homo sapiens), Q92830. GCN5L2 HAT assay, ThioGlo1 CoA-SH fluorescence. Potency, µM (top dose mostly 58.9 µM), hits mostly inhibitors. 390,000 tested, 0.21% active. AID 504327, 2011
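qHTS, 1536-well. 20nM enzyme, pH 7.5 HEPES/EDTA/Tween-20 buffer; 15 min compound preinc., RT. Start: 75uM H3(1-25), 70uM AcCoA, 50uM ThioGlo1. Read Ex340/Em540 at t=0 (autofluorescence flag) and t=20 min.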
TDP1 cell noCPT: qHTS for Inhibitors of human tyrosyl-DNA phosphodiesterase 1 (TDP1): qHTS in cells in absence of CPT | DT40 Tdp1-/- hTDP1 cells, no CPT, ATP luminescence, 48 h | Potency, µM (titrated, usually from 46.2 µM), hits mostly inhibitors | AID 686978, 2013 | 420,000 tested, 15% active; also: nearly all actives have a fitted effect of over 55% in size
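No-CPT arm: Tdp1-/-;hTDP1 DT40 cells (400/well) plus compounds, incubated ≥48 hr at 37 °C. Readout CellTiter-Glo luminescence.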
DT40 TDP1 CPT: qHTS for Inhibitors of human tyrosyl-DNA phosphodiesterase 1 (TDP1): qHTS in cells in presence of CPT. chicken DT40 Tdp1-/-;hTDP1 cells + 20 nM CPT, ATP luminescence, 48 h. Potency, µM (series often up to 46.2 µM), usual class: inhibitors. 420,000 tested, 12% active. AID 686979, 2013; also: nearly all actives have a fitted effect of over 55% in size
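Cell growth measured by CellTiter-Glo luminescence after a minimum 48 h, 37 C compound exposure with 20 nM CPT in Tdp1-knockout DT40 cells stably expressing hTDP1, seeded 400/well; qHTS titration format.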
VDR inhibitor: Inhibitors of the vitamin D receptor (VDR): qHTS; Vitamin D3 receptor (Homo sapiens), P11473; VDR-SRC2-3 peptide fluorescence polarization, 2 h; Potency, µM, hits mostly inhibitors; 400,000 tested, 0.93% active
Target sequence (P11473 whole entry, looked up): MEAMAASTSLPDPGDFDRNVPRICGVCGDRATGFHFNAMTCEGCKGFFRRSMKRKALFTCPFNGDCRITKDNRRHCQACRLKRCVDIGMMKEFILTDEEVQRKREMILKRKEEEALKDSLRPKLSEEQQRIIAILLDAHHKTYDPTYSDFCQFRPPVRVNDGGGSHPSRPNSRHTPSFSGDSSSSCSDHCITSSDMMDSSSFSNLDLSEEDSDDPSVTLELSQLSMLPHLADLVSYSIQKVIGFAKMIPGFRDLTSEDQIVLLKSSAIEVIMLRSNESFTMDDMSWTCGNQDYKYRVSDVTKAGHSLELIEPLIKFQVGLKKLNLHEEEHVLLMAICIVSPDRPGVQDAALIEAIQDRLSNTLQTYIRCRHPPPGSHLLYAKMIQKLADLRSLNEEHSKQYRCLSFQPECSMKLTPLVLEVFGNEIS
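Measured by FP: displacement of SRC2-3 coactivator peptide from VDR by library compounds, following a two-hour ambient incubation.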
PLK1 PBD block: qHTS for Inhibitors of PLK1-PDB (polo-like kinase 1 - polo-box domain): Primary Screen | Serine/threonine-protein kinase PLK1 (Homo sapiens), P53350 | Potency, µM, usual class: inhibitors | 360,000 tested, 2.8% active | Plk1 PBD binding of FITC phosphopeptide, fluorescence polarization; also: series mostly up to about 57 µM; nearly all actives have a fitted effect of over 65% in size
TDP1 inh: qHTS Assay for Inhibitors of Tyrosyl-DNA Phosphodiesterase (TDP1); Tyrosyl-DNA phosphodiesterase 1 (Homo sapiens), Q9NUW8; recombinant TDP1, AlphaScreen DNA substrate cleavage; Potency, µM (titrated, usually from 130 µM), usual class: inhibitors; 350,000 tested, 0.28% active; also: nearly all actives have a fitted effect of over 40% in size
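AlphaScreen read-out: signal falls as enzyme removes the 3' tyrosine-FITC from a 5'-biotinylated DNA oligo (15 nM, 5 min, RT). Enzyme was E. coli-made recombinant Tdp1 at 1 nM, exposed to compound for 15 min beforehand; beads 10 ug/ml, 10 min.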
A number is an active result; n = inactive; u = inconclusive; x = no result shown; [ ] = another dose, or the depositor's remark. Calls follow the shape of the dose curve; as a rule, active = well fitted curve in the direction sought with a large enough effect; inconclusive = small, poorly fitted or top-dose-only effect, or another doubt; inactive = no such curve, though single readings can be large; an effect the other way counts as inactive or inconclusive.

SMILES	GCN5L2 inh	TDP1 cell noCPT	DT40 TDP1 CPT	VDR inhibitor	PLK1 PBD block	TDP1 inh
CCCCNC(=O)COC(=O)c1ccccc1F	n	n	n	n	n	n
CCOc1ccc(/C=N/NC(=O)c2cc(-c3ccco3)nc3ccccc23)cc1	n	23.1µM	u	n	n	n
Cc1nc(SCc2cc(=O)c3cccc(F)c3[nH]2)n[nH]1	n	n	n	n	x	n
CC(=O)N=Nc1[nH]c(N)c2ccccc12	n	n	n	n	n	n
COC(=O)c1ccccc1-n1cc2c(c1-c1cccc(C)c1)c(=O)n(C)c(=O)n2C	n	7.3µM	10µM	n	x	n
O=C1NC2(CCCCC2)C(=O)N1/N=C/c1ccccc1Br	n	n	n	n	n	n
Cc1nn(C)c(Oc2ccccc2)c1CCNS(=O)(=O)c1ccc(Cl)cc1	n	16.4µM	16.4µM	n	n	n
CCc1cccc(-n2nnc(-c3nc(-c4ccc5c(c4)OCO5)no3)c2C)c1	n	u	u	n	x	n
CCCn1nc(NC(=O)c2cccs2)c2cc3cccc(C)c3nc21	n	n	n	n	n	n
Cc1ccc(-c2noc(CN(C3CCCCC3)S(=O)(=O)c3ccc(Cl)cc3)n2)cc1	n	u	25.9µM	n	x	n
CCOC(=O)C(=CNc1ccc(C)cc1C)C(=O)OCC	n	16µM	u	n	n	n
COc1ccccc1NS(=O)(=O)c1cc(NC(=O)C2CCCO2)ccc1C (stereo not drawn)	n	n	n	n	n	n
Cc1c(Cl)cccc1NC(=O)CN1C(=O)CCn2nc(-c3cccn3C)cc21	n	n	n	n	x	n
O=C(/C=C/Nc1cccc(C(F)(F)F)c1)c1ccc(Oc2ncccn2)cc1	n	23µM	u	n	n	n
COc1ccc(/C(C)=N/NC(=O)CNC(=O)c2cccnc2)cc1	n	n	n	n	n	x
COc1ccc(OC)c(N(CC(=O)NCc2ccccc2)S(=O)(=O)c2ccccc2)c1	n	u	11.6µM	n	x	n
O=C(Nc1cccnc1)c1ccc([N+](=O)[O-])cc1Cl	n	n	n	n	u	n
CN1CC(c2ccccc2)C2(SC(=S)N(Cc3ccco3)C2=O)C12C(=O)Nc1ccccc12 (stereo not drawn)	n	11.2µM	n	n	n	n
O=S(=O)(Nc1cccc2ccccc12)c1cccc2ccccc12	x	x	x	n	x	n
CCCOC(=O)c1ccc(O)c(OC)c1	n	n	n	n	n	n
CN1C(=O)C2(N=c3ccccc3=N2)c2ccccc21	n	15µM	u	n	n	n
CCOC(=O)N/N=C/c1c(F)cccc1F	n	u	n	n	n	n
C=C(C)c1nc(Oc2ccccc2)nc(Oc2ccccc2)n1	x	6.5µM	7.3µM	n	n	x
Cc1cc(N/N=C/c2ccccc2F)nc(NCc2ccccc2)n1	n	12µM	u	n	n	n
O=C(O)c1ccc(/C=N/n2cc(-c3ccccc3)[nH]c2=S)cc1	n	n	n	n	n	n
SMILES	GCN5L2 inh	TDP1 cell noCPT	DT40 TDP1 CPT	VDR inhibitor	PLK1 PBD block	TDP1 inh
CC(=O)c1cc2c(s1)c1cnn(Cc3ccccc3F)c(=O)c1n2C	x	x	x	x	x	n
COc1ccc(F)cc1C(=O)C1CCCN(C(=O)c2ccccc2N(C)C)C1 (stereo not drawn)	n	18µM	u	n	n	n
COc1ccc(CC(=O)Nc2ccccc2N2CCOCC2)cc1OC	n	n	n	n	n	n
O=C(Cc1ccsc1)NNC(=O)c1ccc(F)cc1	n	n	n	n	n	n[0.505 µM]
CCN(CC)c1c([N+](=O)[O-])c(=O)n(C)c2ccccc12	n	u	n	n	n	n
Cc1ccc(NC(=O)CCNC(=O)N2CC(=O)Nc3ccccc32)cc1Cl	x	n	n	x	n	x
CC(=O)Nc1ccc(C2NC(=O)CCC2[N+](=O)[O-])cc1 (stereo not drawn)	n	n	n	n	n	x
O=C(CSC1=Nc2ccccc2N=C(c2ccc(F)cc2)C1)Nc1cc(F)ccc1F	n	u	u	n	x	n
COc1cccc(N2C(=O)CSC23C(=O)N(CC(=O)Nc2cccc(Cl)c2)c2ccccc23)c1 (stereo not drawn)	n	u	18µM	n	x	n
C/C(=N\Nc1ncc(Cl)cc1Cl)c1ccc(C#N)cc1	n	n	n	n	n	n
CC1CCCC(C)N1c1ccc(S(=O)(=O)N2CCOCC2)cc1Cl (stereo not drawn)	n	u	u	n	n	n
COc1ccc2nc(N3C(=O)CNC3=S)sc2c1	n	7.3µM	7.3µM	n	n	n
O=C(COc1ccccc1C(=O)Nc1ccccc1)Nc1ccccc1-c1ccccc1	x	u	13µM	x	x	x
CC(C)(C)c1ccc(C(=O)Nc2ccc(C(=O)N3CCOCC3)cc2)cc1	n	21µM	23µM	n	n	n
CC1(C(=O)NCc2ccccc2Br)CCN1Cc1ccc(-c2ccccn2)cc1 (stereo not drawn)	x	18.4µM	14.6µM	x	n	x
CCOC(=O)/C=C/[C@H]1CCc2cccc(Cl)c2O1	n	n	n	n	21µM	x
O=C(Cc1cccs1)Nc1ccccc1-c1nc2ccccc2[nH]1	n	u	u	n	n	n
COCCNC(=O)Cc1ccc(NC(=O)N2CCCCc3ccccc32)cc1	n	n	n	n	x	n
CC(=O)N(Cc1c(C)nn(-c2ccccc2)c1Cl)c1ccc(Cl)cc1	u	u	u	n	n	n
COc1ccc(C(C)=NNc2ccc([N+](=O)[O-])cc2S(=O)(=O)Nc2ccccc2C(=O)O)c(OC)c1	u	n	n	u	21.2µM	n
Cn1cccc1Cc1nnc(SCC(=O)NCc2ccc(F)cc2)n1-c1ccc(F)cc1	n	n	u	n	n	n
O=C(c1ccco1)N1CCN(C2CN(Cc3cn(Cc4ccccc4C(F)(F)F)nn3)S(=O)(=O)C2)CC1 (stereo not drawn)	x	n	n	x	n	x
N#Cc1ccccc1NC(=O)COC(=O)c1ccc(F)cc1F	n	n	n	n	n	x
